Laboratory results taken from article PMC7862700, “An all-to-all approach to the identification of sequence-specific readers for epigenetic DNA modifications on cytosine”.

Key:
Assay in all cases: DAPPL (digital affinity profiling via proximity ligation, sequencing); 10 mM Tris-HCl pH 7.5, 50 mM NaCl, 1 mM DTT, 4% glycerol, room temperature, 30 min; GST-TFs on glutathione beads, 16-mer random dsDNA library, 0.1% formaldehyde crosslink after washing; high values mean tight binding
Conditions in all cases: protein: recombinant; tags: N-terminal GST; dsDNA, one strand shown
FLI1 = biological target: T1, FLI1 (Homo sapiens, UniProt Q01543 1-452)
T1 sequence: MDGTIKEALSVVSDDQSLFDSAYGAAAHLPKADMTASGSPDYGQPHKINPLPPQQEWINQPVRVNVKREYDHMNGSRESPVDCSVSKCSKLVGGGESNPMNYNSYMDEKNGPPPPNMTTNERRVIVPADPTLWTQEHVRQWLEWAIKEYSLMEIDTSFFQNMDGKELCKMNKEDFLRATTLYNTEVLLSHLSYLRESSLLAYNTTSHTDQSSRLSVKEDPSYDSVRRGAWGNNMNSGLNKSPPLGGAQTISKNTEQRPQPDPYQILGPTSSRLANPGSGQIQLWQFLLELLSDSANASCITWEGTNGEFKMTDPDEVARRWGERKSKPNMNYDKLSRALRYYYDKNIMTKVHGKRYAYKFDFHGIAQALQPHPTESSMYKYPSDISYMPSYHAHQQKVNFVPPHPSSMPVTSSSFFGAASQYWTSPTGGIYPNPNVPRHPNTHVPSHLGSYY
Procedure, shortened: (§1)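 Binding signal is each hexamer's read frequency for a factor divided by its frequency in the tag-only sample. The factors were GST-fused human transcription factors from yeast, captured on glutathione beads, DNA-barcoded and pooled with that sample. Pools were incubated with 200 nmole of a random double-stranded 16-mer DNA library in Tris/NaCl/DTT/glycerol buffer at room temperature for 30 min, then washed, crosslinked with 0.1% formaldehyde, proximity-ligated with BsaI/T4 ligase (1 h, 37 °C), PCR-amplified and sequenced on an Illumina NextSeq500.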

ELK1 = biological target: T2, ELK1 (Homo sapiens, UniProt P19419 1-428)
T2 sequence: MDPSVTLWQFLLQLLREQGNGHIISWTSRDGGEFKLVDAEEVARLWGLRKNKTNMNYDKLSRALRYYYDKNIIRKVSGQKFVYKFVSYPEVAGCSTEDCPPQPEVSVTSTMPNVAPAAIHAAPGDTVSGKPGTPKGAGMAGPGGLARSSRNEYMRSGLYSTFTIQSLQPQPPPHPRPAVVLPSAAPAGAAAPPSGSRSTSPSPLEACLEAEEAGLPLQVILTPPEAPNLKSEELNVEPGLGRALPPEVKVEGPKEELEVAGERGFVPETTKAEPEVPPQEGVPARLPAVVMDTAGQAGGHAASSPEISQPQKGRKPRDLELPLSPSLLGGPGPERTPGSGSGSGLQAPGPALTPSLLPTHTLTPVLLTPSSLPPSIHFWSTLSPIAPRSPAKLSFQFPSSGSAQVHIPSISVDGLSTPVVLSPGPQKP
Procedure, shortened: as §1

GABPA = biological target: T3, GABPA (Homo sapiens, UniProt Q06546 1-454)
T3 sequence: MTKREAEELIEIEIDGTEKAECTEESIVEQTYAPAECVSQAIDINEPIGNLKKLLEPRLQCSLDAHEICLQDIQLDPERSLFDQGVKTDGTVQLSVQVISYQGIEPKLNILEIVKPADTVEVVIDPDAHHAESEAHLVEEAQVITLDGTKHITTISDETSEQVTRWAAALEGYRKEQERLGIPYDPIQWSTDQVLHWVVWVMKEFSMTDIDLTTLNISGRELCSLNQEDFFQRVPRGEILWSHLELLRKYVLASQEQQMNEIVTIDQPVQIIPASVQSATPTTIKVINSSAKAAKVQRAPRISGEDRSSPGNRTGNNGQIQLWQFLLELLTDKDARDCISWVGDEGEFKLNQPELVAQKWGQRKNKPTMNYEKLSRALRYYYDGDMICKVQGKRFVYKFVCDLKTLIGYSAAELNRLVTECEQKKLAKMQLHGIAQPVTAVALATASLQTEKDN
Procedure, shortened: as §1

ERG = biological target: T4, ERG (Homo sapiens, UniProt P11308 1-479)
T4 sequence: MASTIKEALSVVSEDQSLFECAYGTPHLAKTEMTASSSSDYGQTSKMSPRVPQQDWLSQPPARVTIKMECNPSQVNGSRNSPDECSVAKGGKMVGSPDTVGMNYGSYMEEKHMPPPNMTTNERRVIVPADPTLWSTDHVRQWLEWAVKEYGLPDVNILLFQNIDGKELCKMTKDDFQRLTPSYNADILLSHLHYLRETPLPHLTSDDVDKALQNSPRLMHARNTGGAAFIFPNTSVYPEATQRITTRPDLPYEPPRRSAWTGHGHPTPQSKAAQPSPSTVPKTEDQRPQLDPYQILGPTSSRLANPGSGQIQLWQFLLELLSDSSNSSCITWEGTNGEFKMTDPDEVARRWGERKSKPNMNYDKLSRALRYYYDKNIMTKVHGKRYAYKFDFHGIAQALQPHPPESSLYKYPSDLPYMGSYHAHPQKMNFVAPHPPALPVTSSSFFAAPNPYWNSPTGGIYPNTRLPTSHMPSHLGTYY
Procedure, shortened: as §1

ELF1 = ELF1 (Homo sapiens, UniProt P32519 1-619)
Sequence of ELF1 (P32519 whole entry): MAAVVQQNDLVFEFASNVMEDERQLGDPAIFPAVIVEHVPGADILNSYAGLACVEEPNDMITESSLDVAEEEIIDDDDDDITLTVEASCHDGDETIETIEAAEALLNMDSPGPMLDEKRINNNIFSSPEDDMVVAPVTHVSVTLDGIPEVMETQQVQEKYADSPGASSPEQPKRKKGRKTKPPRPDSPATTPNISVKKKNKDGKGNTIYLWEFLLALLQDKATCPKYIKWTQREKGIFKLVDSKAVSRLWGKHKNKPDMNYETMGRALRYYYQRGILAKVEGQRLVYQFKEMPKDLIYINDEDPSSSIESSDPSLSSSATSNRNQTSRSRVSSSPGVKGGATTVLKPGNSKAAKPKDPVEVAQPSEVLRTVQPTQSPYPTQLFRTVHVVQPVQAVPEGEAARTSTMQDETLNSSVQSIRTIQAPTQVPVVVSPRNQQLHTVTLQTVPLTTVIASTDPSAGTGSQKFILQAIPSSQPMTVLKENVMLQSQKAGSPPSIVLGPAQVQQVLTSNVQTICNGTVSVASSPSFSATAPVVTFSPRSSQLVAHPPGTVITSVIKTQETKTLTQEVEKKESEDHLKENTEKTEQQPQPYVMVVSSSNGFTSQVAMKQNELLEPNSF
Procedure, shortened: as §1

EHF = biological target: T5, EHF (Homo sapiens, UniProt Q9NZC4 1-300)
T5 sequence: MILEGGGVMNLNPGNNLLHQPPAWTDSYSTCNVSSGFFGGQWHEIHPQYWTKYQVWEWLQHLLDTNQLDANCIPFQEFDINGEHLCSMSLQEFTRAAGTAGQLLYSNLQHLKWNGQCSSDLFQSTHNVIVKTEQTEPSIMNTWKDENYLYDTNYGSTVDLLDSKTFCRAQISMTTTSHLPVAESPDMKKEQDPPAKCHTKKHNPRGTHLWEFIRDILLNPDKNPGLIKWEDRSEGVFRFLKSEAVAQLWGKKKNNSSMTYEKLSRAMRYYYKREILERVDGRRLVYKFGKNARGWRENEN
Procedure, shortened: as §1

SPI1 = SPI1 (Homo sapiens, UniProt P17947 1-270)
Procedure, shortened: as §1

SPIB = SPIB (Homo sapiens, UniProt Q01892 1-262)
Sequence of SPIB (Q01892 whole entry): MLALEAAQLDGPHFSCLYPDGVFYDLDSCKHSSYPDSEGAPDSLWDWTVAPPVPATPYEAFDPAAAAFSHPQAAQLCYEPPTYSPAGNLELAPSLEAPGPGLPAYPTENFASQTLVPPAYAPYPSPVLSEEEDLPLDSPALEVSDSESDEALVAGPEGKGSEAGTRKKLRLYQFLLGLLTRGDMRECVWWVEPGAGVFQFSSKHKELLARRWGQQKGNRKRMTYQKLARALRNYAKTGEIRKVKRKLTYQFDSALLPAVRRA
Procedure, shortened: as §1

ELK3 = biological target: T6, ELK3 (Homo sapiens, UniProt P41970 1-407)
T6 sequence: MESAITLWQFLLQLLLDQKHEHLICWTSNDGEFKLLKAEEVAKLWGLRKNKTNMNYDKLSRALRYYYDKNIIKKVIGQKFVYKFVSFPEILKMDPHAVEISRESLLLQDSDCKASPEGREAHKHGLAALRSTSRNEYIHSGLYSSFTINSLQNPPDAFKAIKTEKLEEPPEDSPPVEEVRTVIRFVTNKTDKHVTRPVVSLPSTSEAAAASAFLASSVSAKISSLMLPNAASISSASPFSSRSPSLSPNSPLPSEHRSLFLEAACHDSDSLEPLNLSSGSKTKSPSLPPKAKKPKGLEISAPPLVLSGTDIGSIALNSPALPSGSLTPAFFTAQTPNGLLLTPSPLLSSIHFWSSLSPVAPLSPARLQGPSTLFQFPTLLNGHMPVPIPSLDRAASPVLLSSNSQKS
Procedure, shortened: as §1

Row | Sequence | binding signal (FLI1) | binding signal (ELK1) | binding signal (GABPA) | binding signal (ERG) | binding signal (ELF1) | binding signal (EHF) | binding signal (SPI1) | binding signal (SPIB) | binding signal (ELK3)
1 | CTAAGC | 1.09 fold enrichment (6-mer frequency, TF over GST control) | 1.06 fold enrichment (6-mer frequency, TF over GST control) | 1.08 fold enrichment (6-mer frequency, TF over GST control) | 1.11 fold enrichment (6-mer frequency, TF over GST control) | 1.15 fold enrichment (6-mer frequency, TF over GST control) | 1.14 fold enrichment (6-mer frequency, TF over GST control) | 1.03 fold enrichment (6-mer frequency, TF over GST control) | 1.16 fold enrichment (6-mer frequency, TF over GST control) | 1.03 fold enrichment (6-mer frequency, TF over GST control)
2 | GTTCAT | 1.19 fold enrichment (6-mer frequency, TF over GST control) | 1.25 fold enrichment (6-mer frequency, TF over GST control) | 1.19 fold enrichment (6-mer frequency, TF over GST control) | 1.1 fold enrichment (6-mer frequency, TF over GST control) | 1.13 fold enrichment (6-mer frequency, TF over GST control) | 1.17 fold enrichment (6-mer frequency, TF over GST control) | 1.18 fold enrichment (6-mer frequency, TF over GST control) | 1.14 fold enrichment (6-mer frequency, TF over GST control) | 1.15 fold enrichment (6-mer frequency, TF over GST control)
3 | TCGATA | 1.17 fold enrichment (6-mer frequency, TF over GST control) | 1.03 fold enrichment (6-mer frequency, TF over GST control) | 1.08 fold enrichment (6-mer frequency, TF over GST control) | 1.1 fold enrichment (6-mer frequency, TF over GST control) | 1.11 fold enrichment (6-mer frequency, TF over GST control) | 1.12 fold enrichment (6-mer frequency, TF over GST control) | 1.12 fold enrichment (6-mer frequency, TF over GST control) | 1.03 fold enrichment (6-mer frequency, TF over GST control) | 1.06 fold enrichment (6-mer frequency, TF over GST control)
4 | CGCTCC | 1.37 fold enrichment (6-mer frequency, TF over GST control) | 1.28 fold enrichment (6-mer frequency, TF over GST control) | 1.37 fold enrichment (6-mer frequency, TF over GST control) | 1.33 fold enrichment (6-mer frequency, TF over GST control) | 1.31 fold enrichment (6-mer frequency, TF over GST control) | 1.24 fold enrichment (6-mer frequency, TF over GST control) | 1.29 fold enrichment (6-mer frequency, TF over GST control) | 1.36 fold enrichment (6-mer frequency, TF over GST control) | 1.37 fold enrichment (6-mer frequency, TF over GST control)
5 | AATATT | 1.39 fold enrichment (6-mer frequency, TF over GST control) | 1.29 fold enrichment (6-mer frequency, TF over GST control) | 1.29 fold enrichment (6-mer frequency, TF over GST control) | 1.18 fold enrichment (6-mer frequency, TF over GST control) | 1.36 fold enrichment (6-mer frequency, TF over GST control) | 1.32 fold enrichment (6-mer frequency, TF over GST control) | 1.23 fold enrichment (6-mer frequency, TF over GST control) | 1.34 fold enrichment (6-mer frequency, TF over GST control) | 1.42 fold enrichment (6-mer frequency, TF over GST control)
6 | TAGCAT | 1.16 fold enrichment (6-mer frequency, TF over GST control) | 1.15 fold enrichment (6-mer frequency, TF over GST control) | 1.05 fold enrichment (6-mer frequency, TF over GST control) | 1.11 fold enrichment (6-mer frequency, TF over GST control) | 1.17 fold enrichment (6-mer frequency, TF over GST control) | 1.14 fold enrichment (6-mer frequency, TF over GST control) | 1.07 fold enrichment (6-mer frequency, TF over GST control) | 1.05 fold enrichment (6-mer frequency, TF over GST control) | 1.13 fold enrichment (6-mer frequency, TF over GST control)
7 | GCCTAT | 1.18 fold enrichment (6-mer frequency, TF over GST control) | 1.3 fold enrichment (6-mer frequency, TF over GST control) | 1.21 fold enrichment (6-mer frequency, TF over GST control) | 1.23 fold enrichment (6-mer frequency, TF over GST control) | 1.39 fold enrichment (6-mer frequency, TF over GST control) | 1.17 fold enrichment (6-mer frequency, TF over GST control) | 1.13 fold enrichment (6-mer frequency, TF over GST control) | 1.21 fold enrichment (6-mer frequency, TF over GST control) | 1.27 fold enrichment (6-mer frequency, TF over GST control)
8 | GTCACA | 1.11 fold enrichment (6-mer frequency, TF over GST control) | 1.1 fold enrichment (6-mer frequency, TF over GST control) | 1.12 fold enrichment (6-mer frequency, TF over GST control) | 1.13 fold enrichment (6-mer frequency, TF over GST control) | 1.17 fold enrichment (6-mer frequency, TF over GST control) | 1.07 fold enrichment (6-mer frequency, TF over GST control) | 1.13 fold enrichment (6-mer frequency, TF over GST control) | 1.07 fold enrichment (6-mer frequency, TF over GST control) | 1.04 fold enrichment (6-mer frequency, TF over GST control)
